From PubChem BioAssay (EPA / NIEHS)
“And” between values parts separate entries of the source, which are not always exact repeats. Identical values can stand only once. Results filed as inconclusive are left out. Some structures have more than one record in an assay (separate samples or runs), and their calls can disagree. The source made the active and inactive calls. How the source made its calls, unless noted: active means hit-call score of the fitted dose curve at least 0.9, where 1 is the maximum; inconclusive means response in the unintended direction; inactive means score below 0.9.

What was measured:
[1] = target: human Adenosine Transporter (Adot), SLC29A1 (gene 2030) (UniProt Q99808); assay: NVS_TR_hAdoT: NovaScreen (NVS) Transporter Assay for human Adenosine Transporter (Adot) (AID 2283368)
In short: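 U937-derived membranes, cell-free radioligand binding, filter scintillation 1 h after dosing. 25 uM duplicate screen; hits (e.g. 30% inhibition) run in concentration-response up to 50 uM; loss of signal versus DMSO.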

[2] = tested on: guinea pig Dopamine Transporter (DAT), gene 100714898; assay: NVS_TR_gDAT: NovaScreen (NVS) Transporter Assay for guinea pig Dopamine Transporter (DAT) (AID 2283369);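 further: active compounds lower bound radioligand signal relative to DMSO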
In short: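 Guinea pig striatal membranes, cell-free radioligand binding with filter-based scintillation counting, read 2 h after dosing. Loss of signal versus DMSO baseline; single-concentration primary (25 uM) then concentration-response up to 50 uM.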

[3] = target: Peroxisome proliferator-activated receptor gamma (Homo sapiens) (UniProt P37231); assay: NVS_NR_hPPARg: NovaScreen (NVS) Nuclear Receptor Binding Assay for human Peroxisome Proliferator-activated Receptor gamma (PPARg) (AID 2283370)
In short: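 Cell-free fluorescence polarization binding to human PPARg protein, read 2 h after dosing. Primary screen in duplicate at 25 uM, actives followed in concentration series; loss of signal relative to DMSO scored.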

[4] = target: human Norepinephrine Transporter (NET), SLC6A2 (gene 6530) (UniProt P23975); assay: NVS_TR_hNET: NovaScreen (NVS) Transporter Assay for human Norepinephrine Transporter (NET) (AID 2283377);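 further: cell-free membrane protein extracted from CHO cells expressing human NET; displacement of radioligand from human NET seen as loss of scintillation signal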
In short: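 Scintillation counts of filter-retained radioligand served as the readout, taken 1 h post-dosing in a cell-free CHO-derived system. Test chemicals ran first at 25 uM in duplicate; confirmed hits were retested across concentrations.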

[5] = target: mouse Estrogen Receptor alpha (Era), Esr1 (gene 13982) (UniProt P19785); assay: NVS_NR_mERa: NovaScreen (NVS) Nuclear Receptor Binding Assay for mouse Estrogen Receptor alpha (Era) (AID 2283378);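 further: hit means loss of bound radioligand signal relative to DMSO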
In short: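 Cell-free radioligand competitive displacement binding, read by filter-based scintillation counting 18 h after dosing. Primary screen run in duplicate at 25 uM, actives retested in concentration series; loss of signal versus DMSO.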

[6] = target: Estrogen receptor beta (Homo sapiens) (UniProt Q92731); assay: OT_ER_ERbERb_1440: Odyssey Thera (OT) 24-hour HEK293T Protein-Complementation Assay for Estrogen Receptor-beta/-beta Homodimer (AID 2283380);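 further: fluorescence gain from ER beta LBD homodimer complementation read by laser scanning cytometry; scored as signal increase over DMSO baseline for both agonists and antagonists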
In short: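 Fluorescence increase, nuclear for agonists or whole-cell for antagonists, relative to DMSO vehicle, quantified by laser scanning cytometer after fixation and Draq5 staining. Readout from 24 h treatment of HEK293T cells carrying complementation-paired ER beta LBD (aa 310-547).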

[7] = target: Estrogen receptor (Homo sapiens) (UniProt P03372); assay: OT_ERa_GFPERaERE_0480: Odyssey Thera (OT) 8-hour HeLa Transcription Induction Assay for Estrogen Receptor (AID 2283381; active means hit-call score of the fitted dose curve at least 0.9, where 1 is the maximum; inactive means score below 0.9)
In short: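 HeLa cells dosed with compound and imaged by fluorescence microscopy at 8 h; GFP induction from an ERE reporter quantified by high-content image analysis and fitted as gain of signal against DMSO baseline.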

[8] = target: Estrogen receptor (Homo sapiens) (UniProt P03372); assay: OT_ERa_GFPERaERE_0120: Odyssey Thera (OT) 2-hour HeLa Transcription Induction Assay for Estrogen Receptor (AID 2283382)
In short: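 HeLa cells were dosed with test chemical and read 2 hours later for GFP-ERα/ERE-linked fluorescent protein induction by fluorescence microscopy. Gain-of-signal was fitted relative to DMSO baseline, quantified by high content image analysis.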

[9] = target: Retinoic acid receptor RXR-alpha (Homo sapiens) (UniProt P19793); assay: OT_NURR1_NURR1RXRa_0480: Odyssey Thera (OT) 8-hour HEK293T Protein Complementation Assay for Nurr1/retinoid X receptor (RXR) (AID 2283385)
In short: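 HEK293T cells expressing Nurr1 and RXRα fused to reporter fragments were dosed with compound for 8 hours. Complex formation was read as fluorescence intensity and analysed as gain of signal against DMSO as baseline.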

[10] = target: Retinoic acid receptor RXR-alpha (Homo sapiens) (UniProt P19793); assay: OT_NURR1_NURR1RXRa_1440: Odyssey Thera (OT) 24-hour HEK293T Protein Complementation Assay for Nurr1/retinoid X receptor (RXR) (AID 2283386)
In short: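 HEK293T cells were dosed with compound and read 24 h later by fluorescence intensity in a protein-fragment complementation format, where Nurr1–RXRα interaction reconstitutes a split reporter. Activity was fitted as gain of signal relative to DMSO baseline.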

[11] = target: Peroxisome proliferator-activated receptor gamma (Homo sapiens) (UniProt P37231); assay: OT_PPARg_PPARgSRC1_0480: Odyssey Thera (OT) 8-hour Protein-Complementation Assay for Peroxisome Proliferator-activated Receptor Gamma / SRC-1 Co-activator (AID 2283387)
In short: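 HEK293T transiently transfected with PPARg and SRC-1 fused to Venus YFP fragments, compounds 8 h at 37C. Fixed, Draq5-stained cells imaged; nuclear/cytoplasmic 488 nm fluorescence ratio over at least 350 cells per image; gain fitted versus DMSO.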

[12] = target: Peroxisome proliferator-activated receptor gamma (Homo sapiens) (UniProt P37231); assay: OT_PPARg_PPARgSRC1_1440: Odyssey Thera (OT) 24-hour Protein-Complementation Assay for Peroxisome Proliferator-activated Receptor Gamma/ SRC-1 Co-activator (AID 2283388)
In short: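 HEK293T transiently transfected with PPARg/SRC-1 split-Venus YFP fusions 48 h before dosing, then treated 24 h at 37C. Fixed cells imaged; nuclear/cytoplasmic 488 nm fluorescence ratio, gain of signal versus DMSO.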

[13] = target: Bile acid receptor (Homo sapiens) (UniProt Q96RI1); assay: OT_FXR_FXRSRC1_0480: Odyssey Thera (OT) 8-hour HEK293T Protein-Complementation Assay for Farnesoid X receptor/SRC-1 Co-activator (AID 2283383)
In short: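 HEK293T cells expressing FXR and SRC-1 fused to reporter fragments were dosed with compound for 8 h; fluorescence from the reconstituted reporter marked co-activator recruitment. Gain of signal was fitted against the DMSO baseline.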

[14] = target: Bile acid receptor (Homo sapiens) (UniProt Q96RI1); assay: OT_FXR_FXRSRC1_1440: Odyssey Thera (OT) 24-hour HEK293T Protein-Complementation Assay for Farnesoid X receptor/SRC-1 Co-activator (AID 2283384)
In short: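 HEK293T cells were dosed with compound and read 24 h later by fluorescence intensity from protein-fragment complementation reporting FXR/SRC-1 co-activator interaction. Gain of signal was fitted relative to DMSO negative control as baseline.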

[15] = target: human Dopamine Transporter (DAT), SLC6A3 (gene 6531) (UniProt Q01959); assay: NVS_TR_hDAT: NovaScreen (NVS) Transporter Assay for human Dopamine Transporter (DAT) (AID 2283374);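 further: activity means loss of bound radioligand signal relative to DMSO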
In short: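 Test chemicals were first screened in duplicate at 25 uM, with actives retested as concentration series. Displacement of a specific radioligand from cell-free human dopamine transporter was measured after 1 h by filtration and scintillation counting.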

[16] = target: guinea pig Sigma Receptor, Non-selective Binding, SIGMAR1 (gene 100135589) (UniProt Q60492); assay: NVS_OR_gSIGMA_NonSelective: NovaScreen (NVS) Nuclear Receptor Binding Assay for guinea pig Sigma Receptor, Non-selective Binding (AID 2283367)
In short: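 gp brain membr., radioligand displacement, 1 h, filtration + scint. counting; DMSO = baseline; 25 uM x2 primary, conc.-response confirm.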

[17] = target: rat Serotonin Transporter (SERT), Slc6a4 (gene 25553) (UniProt P31652); assay: NVS_TR_rSERT: NovaScreen (NVS) Transporter Assay for rat Serotonin Transporter (SERT) (AID 2283375)
In short: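 Rat forebrain membranes; radioligand displacement at SERT read by filter-based scintillation counting, 1 h after dosing. Screened in duplicate at 25 uM, actives then run in concentration series; loss of signal versus DMSO baseline.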

[18] = tested on: rat Norepinephrine Transporter (NET), gene 83511; assay: NVS_TR_rNET: NovaScreen (NVS) Transporter Assay for rat Norepinephrine Transporter (NET) (AID 2283373)
In short: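 Rat forebrain membranes; radioligand binding measured by filter-based scintillation counting 1 hour after dosing. Loss of specific binding versus DMSO baseline scored; primary screen in duplicate at 25 uM, actives followed up in concentration series.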

Measured: AC50

Chain of Retinoic acid receptor RXR-alpha (Homo sapiens) (P19793 whole entry, looked up, the tested form may be a part): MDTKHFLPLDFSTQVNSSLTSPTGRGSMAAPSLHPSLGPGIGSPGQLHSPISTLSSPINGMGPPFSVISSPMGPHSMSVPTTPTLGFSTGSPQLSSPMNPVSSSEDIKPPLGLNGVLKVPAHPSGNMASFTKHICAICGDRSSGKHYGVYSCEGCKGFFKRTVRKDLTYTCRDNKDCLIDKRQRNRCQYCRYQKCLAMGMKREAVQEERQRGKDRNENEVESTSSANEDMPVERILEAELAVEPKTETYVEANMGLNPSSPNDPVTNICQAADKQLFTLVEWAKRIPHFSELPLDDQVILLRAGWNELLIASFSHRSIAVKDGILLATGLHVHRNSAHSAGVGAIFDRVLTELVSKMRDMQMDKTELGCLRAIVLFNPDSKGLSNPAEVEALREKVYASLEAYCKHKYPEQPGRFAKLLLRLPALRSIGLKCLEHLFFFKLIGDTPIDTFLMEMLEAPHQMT
Chain of Peroxisome proliferator-activated receptor gamma (Homo sapiens) (P37231 whole entry, looked up, the tested form may be a part): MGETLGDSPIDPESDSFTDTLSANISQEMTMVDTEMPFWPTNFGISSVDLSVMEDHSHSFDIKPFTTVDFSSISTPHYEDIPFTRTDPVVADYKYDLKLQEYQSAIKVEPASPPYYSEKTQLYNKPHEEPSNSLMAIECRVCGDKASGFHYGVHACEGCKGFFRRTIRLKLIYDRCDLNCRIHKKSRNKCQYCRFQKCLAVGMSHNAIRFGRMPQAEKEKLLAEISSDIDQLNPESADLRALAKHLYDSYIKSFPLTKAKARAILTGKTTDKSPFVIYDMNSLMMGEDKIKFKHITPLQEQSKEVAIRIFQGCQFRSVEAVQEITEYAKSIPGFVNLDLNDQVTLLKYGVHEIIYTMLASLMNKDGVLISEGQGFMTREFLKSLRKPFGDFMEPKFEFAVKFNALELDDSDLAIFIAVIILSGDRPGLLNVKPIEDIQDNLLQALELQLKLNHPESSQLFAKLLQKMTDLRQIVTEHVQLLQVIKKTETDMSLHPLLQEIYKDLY
Chain of Estrogen receptor (Homo sapiens) (P03372 whole entry, looked up): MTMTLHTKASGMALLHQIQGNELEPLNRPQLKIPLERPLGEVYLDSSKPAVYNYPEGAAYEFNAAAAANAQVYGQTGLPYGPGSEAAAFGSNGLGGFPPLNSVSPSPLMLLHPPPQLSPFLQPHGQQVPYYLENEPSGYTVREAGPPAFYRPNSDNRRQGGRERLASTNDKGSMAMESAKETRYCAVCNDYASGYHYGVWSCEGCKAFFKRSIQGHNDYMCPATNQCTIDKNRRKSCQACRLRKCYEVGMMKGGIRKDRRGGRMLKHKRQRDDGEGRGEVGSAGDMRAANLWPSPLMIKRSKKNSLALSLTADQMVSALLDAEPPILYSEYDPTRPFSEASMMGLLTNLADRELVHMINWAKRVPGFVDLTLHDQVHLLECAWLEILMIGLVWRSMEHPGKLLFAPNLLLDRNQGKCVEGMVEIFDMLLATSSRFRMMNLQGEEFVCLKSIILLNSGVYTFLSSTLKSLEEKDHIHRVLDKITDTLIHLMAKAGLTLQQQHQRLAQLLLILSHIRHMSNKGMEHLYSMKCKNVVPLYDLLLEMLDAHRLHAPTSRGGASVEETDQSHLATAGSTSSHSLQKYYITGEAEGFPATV
Chain of Estrogen receptor beta (Homo sapiens) (Q92731 whole entry, looked up, the tested form may be a part): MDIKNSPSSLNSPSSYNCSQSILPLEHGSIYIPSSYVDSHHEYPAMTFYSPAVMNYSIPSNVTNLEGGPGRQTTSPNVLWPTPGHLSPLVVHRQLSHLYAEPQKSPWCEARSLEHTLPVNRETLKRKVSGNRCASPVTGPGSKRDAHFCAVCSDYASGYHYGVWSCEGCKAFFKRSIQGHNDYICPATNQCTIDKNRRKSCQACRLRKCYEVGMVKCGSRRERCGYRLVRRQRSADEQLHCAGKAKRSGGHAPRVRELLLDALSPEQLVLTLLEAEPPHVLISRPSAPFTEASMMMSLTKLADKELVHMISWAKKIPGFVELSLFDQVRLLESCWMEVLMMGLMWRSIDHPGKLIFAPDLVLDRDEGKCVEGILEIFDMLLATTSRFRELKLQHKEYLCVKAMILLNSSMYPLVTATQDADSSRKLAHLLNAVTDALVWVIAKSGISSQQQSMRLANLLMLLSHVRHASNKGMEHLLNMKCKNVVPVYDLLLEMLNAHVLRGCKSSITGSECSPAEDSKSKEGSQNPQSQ
Chain of human Norepinephrine Transporter (NET), SLC6A2 (gene 6530) (P23975 whole entry, looked up): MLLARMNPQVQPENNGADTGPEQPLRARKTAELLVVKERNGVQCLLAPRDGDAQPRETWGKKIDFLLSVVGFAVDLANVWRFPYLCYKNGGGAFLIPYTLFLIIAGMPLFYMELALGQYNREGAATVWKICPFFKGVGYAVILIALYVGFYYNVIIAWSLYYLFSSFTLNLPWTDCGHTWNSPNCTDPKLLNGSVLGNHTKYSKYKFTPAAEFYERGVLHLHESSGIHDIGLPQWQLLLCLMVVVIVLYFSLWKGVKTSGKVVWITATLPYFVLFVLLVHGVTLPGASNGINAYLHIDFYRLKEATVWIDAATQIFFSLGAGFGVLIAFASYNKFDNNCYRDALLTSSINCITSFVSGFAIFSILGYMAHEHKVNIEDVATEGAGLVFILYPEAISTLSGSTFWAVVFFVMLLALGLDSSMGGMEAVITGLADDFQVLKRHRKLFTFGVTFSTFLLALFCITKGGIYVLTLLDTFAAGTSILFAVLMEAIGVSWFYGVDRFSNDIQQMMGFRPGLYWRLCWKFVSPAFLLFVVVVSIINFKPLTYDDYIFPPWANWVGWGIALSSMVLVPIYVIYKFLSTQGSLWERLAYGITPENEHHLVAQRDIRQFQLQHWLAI
Chain of Bile acid receptor (Homo sapiens) (Q96RI1 whole entry, looked up, the tested form may be a part): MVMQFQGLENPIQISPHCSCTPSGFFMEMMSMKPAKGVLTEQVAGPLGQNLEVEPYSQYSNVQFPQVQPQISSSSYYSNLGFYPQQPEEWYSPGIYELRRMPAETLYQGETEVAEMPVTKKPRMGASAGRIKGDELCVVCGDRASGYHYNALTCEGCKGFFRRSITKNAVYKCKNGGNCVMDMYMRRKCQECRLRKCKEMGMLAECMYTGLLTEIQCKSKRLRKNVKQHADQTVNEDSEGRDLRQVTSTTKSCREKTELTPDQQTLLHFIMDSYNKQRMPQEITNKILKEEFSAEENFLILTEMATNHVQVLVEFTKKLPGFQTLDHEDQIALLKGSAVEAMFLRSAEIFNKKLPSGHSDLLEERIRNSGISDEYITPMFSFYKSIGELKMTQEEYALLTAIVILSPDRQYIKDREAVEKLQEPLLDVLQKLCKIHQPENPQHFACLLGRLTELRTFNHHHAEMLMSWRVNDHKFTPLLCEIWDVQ
Chain of mouse Estrogen Receptor alpha (Era), Esr1 (gene 13982) (P19785 whole entry, looked up): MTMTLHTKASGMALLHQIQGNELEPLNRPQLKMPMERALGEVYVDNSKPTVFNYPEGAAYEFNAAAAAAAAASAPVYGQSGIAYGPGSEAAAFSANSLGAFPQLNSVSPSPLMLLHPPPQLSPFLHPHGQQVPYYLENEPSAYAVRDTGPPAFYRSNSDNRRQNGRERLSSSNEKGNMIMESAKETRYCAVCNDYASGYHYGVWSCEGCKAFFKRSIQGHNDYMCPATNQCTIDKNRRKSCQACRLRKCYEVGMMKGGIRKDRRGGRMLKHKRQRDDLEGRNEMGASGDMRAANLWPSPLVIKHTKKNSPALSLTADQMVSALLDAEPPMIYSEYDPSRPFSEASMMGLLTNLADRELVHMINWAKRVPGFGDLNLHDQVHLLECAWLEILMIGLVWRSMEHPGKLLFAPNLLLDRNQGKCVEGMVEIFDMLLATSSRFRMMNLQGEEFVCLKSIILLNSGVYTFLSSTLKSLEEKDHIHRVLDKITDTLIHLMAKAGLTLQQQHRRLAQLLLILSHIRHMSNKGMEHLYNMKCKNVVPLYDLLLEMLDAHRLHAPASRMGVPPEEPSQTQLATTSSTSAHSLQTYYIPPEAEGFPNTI
Chain of human Dopamine Transporter (DAT), SLC6A3 (gene 6531) (Q01959 whole entry, looked up): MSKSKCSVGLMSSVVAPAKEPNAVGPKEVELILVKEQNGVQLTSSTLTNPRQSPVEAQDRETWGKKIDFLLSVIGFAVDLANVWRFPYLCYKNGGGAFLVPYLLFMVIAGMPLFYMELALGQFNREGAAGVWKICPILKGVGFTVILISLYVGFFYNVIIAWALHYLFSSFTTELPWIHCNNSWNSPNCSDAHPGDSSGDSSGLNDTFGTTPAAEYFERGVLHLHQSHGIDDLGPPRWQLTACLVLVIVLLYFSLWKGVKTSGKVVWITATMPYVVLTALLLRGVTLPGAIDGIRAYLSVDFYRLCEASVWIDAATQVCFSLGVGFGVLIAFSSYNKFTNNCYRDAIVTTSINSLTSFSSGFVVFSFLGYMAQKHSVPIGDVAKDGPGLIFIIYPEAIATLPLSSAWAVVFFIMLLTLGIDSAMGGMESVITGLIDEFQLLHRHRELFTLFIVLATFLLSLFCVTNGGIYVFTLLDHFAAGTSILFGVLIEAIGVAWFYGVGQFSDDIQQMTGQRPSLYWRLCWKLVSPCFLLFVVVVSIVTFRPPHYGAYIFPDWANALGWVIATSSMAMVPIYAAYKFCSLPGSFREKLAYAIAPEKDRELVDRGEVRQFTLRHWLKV
Chain of guinea pig Sigma Receptor, Non-selective Binding, SIGMAR1 (gene 100135589) (Q60492 whole entry, looked up): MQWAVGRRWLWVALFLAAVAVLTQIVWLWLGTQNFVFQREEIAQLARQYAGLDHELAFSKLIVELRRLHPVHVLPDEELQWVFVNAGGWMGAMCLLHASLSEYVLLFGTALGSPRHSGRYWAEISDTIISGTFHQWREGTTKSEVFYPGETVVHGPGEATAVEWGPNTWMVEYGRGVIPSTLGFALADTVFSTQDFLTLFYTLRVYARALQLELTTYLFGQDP

O=C(O)Cc1cc(I)c(Oc2cc(I)c(O)c(I)c2)c(I)c1
active: [3] 43.8 nM and 1.53 nM and 9.65 µM | [4] 10.1 µM | [7] 44.5 µM | [8] 48.3 µM | [9] 11.6 µM | [10] 6.55 µM | [11] 10.6 µM | [12] 11.8 µM
inactive: [1] | [2] | [5] | [6]

c1ccc2cc3c(ccc4ccccc43)cc2c1
active: [4] 14.7 µM | [8] 59.4 µM
inactive: [3] | [5] | [7] | [8] | [13] | [14] | [9] | [11] | [12]

CCc1nn(C2CCCCC2)c2cc(C3(C#N)CCC(C(=O)O)CC3)ccc12 (centres undefined)
active: [13] 23.6 µM | [14] 41.3 µM | [9] 76.9 µM
inactive: [3] | [5] | [6] | [7] | [8] | [9] | [11] | [12]

CC(C)(C)c1ccc(O)c(C(C)(C)C)c1
inactive: [2] | [6] | [7] | [8] | [11] | [12]
active: [15] 6.72 µM

CCCCCCCCCCCCCC[N+](C)(C)C
inactive: [7] | [11]
active: [16] 0.558 µM | [15] 4.13 µM | [17] 41.5 µM | [4] 3.12 µM | [5] 14.3 µM | [8] 69.9 µM

CC(=O)NC1(c2cccc(F)c2)CCN(CC[C@@]2(c3ccc(Cl)c(Cl)c3)CN(c3ccccc3)C(=O)CO2)CC1
active: [2] 25.1 µM | [18] 9.66 µM | [15] 9.61 µM | [4] 10.1 µM | [8] 62.3 µM | [13] 9.52 µM | [14] 9.83 µM
inactive: [5] | [7] | [11] | [12]

COC(=O)CCCCC(=O)OC
inactive: [7] | [8] | [14] | [9] | [11] | [12]

CCCCCCCCCCCCCCCS(=O)(=O)Oc1ccccc1
inactive: [6] | [7] | [8] | [13] | [14] | [10] | [11] | [12]
